Screening data as filed in PubChem BioAssay.
A selection: hits, their analogues and other compounds. The true share with any hit is near 12%.
Sfp inh = qHTS Assay for Inhibitors of Bacillus subtilis Sfp phosphopantetheinyl transferase (PPTase). Biochemical Sfp PPTase activity, qHTS. Potency, µM, for inactives: largest response in the series, negative = inhibition, usual class: inhibitors. 4'-phosphopantetheinyl transferase ffp (Bacillus subtilis), Q9F4F7. hit rate 3.5% among 310,000;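 further: the enzyme is Sfp with the accession as filed and its product quenches rhodamine fluorescence; 0% = enzyme reaction without inhibitor and -100% = no enzyme wells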
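Fluorescence-quenching assay with 15 nM Sfp, 5 uM rhodamine-CoA and 12.5 uM BHQ-2-labelled ybbR peptide in pH 7.6 Hepes/MgCl2 buffer. Enzyme was pre-incubated with compound for 15 min at room temperature. Rate was taken from the 30-min fluorescence change (525/598 nm).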
PLK1 PBD inh = qHTS for Inhibitors of PLK1-PDB (polo-like kinase 1 - polo-box domain): Primary Screen | Serine/threonine-protein kinase PLK1 (Homo sapiens), P53350 | hit rate 2.8% among 360,000 | Plk1 PBD binding of FITC phosphopeptide, fluorescence polarization | Potency, µM, inactives show max response, negative = inhibition, hits mostly inhibitors; further: series mostly up to about 57 µM; on the % scale 0 is the no-effect control and ±100 the full control effect; nearly all actives have a fitted effect of over 65% in size
HP1b binding inh = HTS for Inhibitors of HP1-beta Chromodomain Interactions with Methylated Histone Tails. AlphaScreen HP1-beta / biotin-H3K9me3 peptide binding. Chromobox protein homolog 1 (Homo sapiens), P83916. hit rate 0.56% among 390,000. Potency, µM (highest dose often 114 µM), without a hit: at the highest dose activity change, negative = inhibition, most hits filed as inhibitors; further: nearly all actives have a fitted effect of over 70% in size
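AlphaScreen: HP1-beta (50 nM) preformed 30 min with biotin-H3(1-18)K9me3 peptide (50 nM) in PBS pH 7.4, 0.01% Tween-20. Compound added for 30 min at RT, then streptavidin donor/nickel chelate acceptor beads (10 ug/mL) for 30 min.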
BAZ2B inh = qHTS Assay for Inhibitors of BAZ2B. Potency, µM (series often up to 114 µM), for the others: at the top dose activity change, negative = inhibition, actives largely listed as inhibitors. AlphaScreen BAZ2B-H3K14Ac peptide displacement. hit rate 4.4% among 360,000. Bromodomain adjacent to zinc finger domain protein 2B (Homo sapiens), Q9UIF8; further: on the % scale 0 is the no-effect control and ±100 the full control effect; nearly all actives have a fitted effect of over 60% in size
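Multi-concentration screen (max 110 uM) measuring displacement of acetylated histone H3 peptide from BAZ2B by AlphaScreen, using 50 nM protein, 50 nM peptide and 10 ug/mL streptavidin donor plus Ni-chelate acceptor beads.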
JMJD2A Tudor = qHTS Assay for Inhibitors of JMJD2A-Tudor Domain | hit rate 4.4% among 390,000 | Potency, µM (titrated, usually from 114 µM), inactives show at the highest dose activity change, negative = inhibition, usual class: inhibitors | Lysine-specific demethylase 4A (Homo sapiens), O75164 | AlphaScreen JMJD2A-Tudor / H3K4me3 peptide binding; further: on the % scale 0 is the no-effect control and ±100 the full control effect; nearly all actives have a fitted effect of over 50% in size
G9a inh = qHTS Assay for Inhibitors of Histone Lysine Methyltransferase G9a | Histone-lysine N-methyltransferase EHMT2 (Homo sapiens), Q96KQ7 | G9a H3K9 monomethylation, AlphaScreen, 2 h | Potency, µM (series often up to 102 µM), inactives show at the highest dose activity, negative = inhibition, most hits filed as inhibitors | hit rate 8.8% among 350,000 | AID 504332, 2011; further: on the % scale 0 is the no-effect control and ±100 the full control effect; nearly all actives have a fitted effect of over 75% in size
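Readings reflect AlphaScreen signal from monomethyl-H3K9 antibody detection. HMT at 20 nM; substrate b-H3K9 500 nM; cofactor SAM 20 uM; 2 h RT reaction; compounds tested as titrations in qHTS with 15 min preincubation.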
Starred values were filed as active, the others as inactive; ? = inconclusive; / = not tested or not shown; [ ] = remark or other dose. The call rests on the fitted dose curve; in most records, active means well fitted curve in the direction sought with a large enough effect; inconclusive means small, poorly fitted or top-dose-only effect, or another doubt; inactive means no such curve, though single readings can be large; an effect the other way counts as inactive or inconclusive. Potency means the concentration at half of the fitted maximal effect.

SMILES	Sfp inh	PLK1 PBD inh	HP1b binding inh	BAZ2B inh	JMJD2A Tudor	G9a inh
CN(C)S(=O)(=O)c1cccc(-c2csc(=Nc3ccccc3)n2CCCN2CCOCC2)c1	-2%	-6%	?	32µM*	50µM*	50µM*
Cc1c(O)ccc(-c2n[nH]c(C(=O)O)c2-c2nc3ccccc3s2)c1O	2%	-16%	24%	?	-7%	45µM*
CCC(C)NC(=O)N1c2ccccc2Sc2ccccc21 (centres undefined)	-2%	-12%	5%	-28%	?	45µM*
Cc1nc2oc(C(=O)c3ccc(Br)cc3)c(N)c2c2c1COC(C)(C)C2	-7%	-9%	30%	3%	3%	25µM*
Cc1ccc(OCCCn2c(-c3ccc(Cl)cc3)nc3ccccc3c2=O)c(C)c1	/	/	40%	13%	20%	-41%[59 µM]
FC(F)c1nc2nc(Cl)c(Cl)nc2[nH]1	/	-3%	/	/	/	/
c1ccc(CN(Cc2ccccc2)Cc2nnc(-c3cc4ccccc4[nH]3)o2)cc1	/	/	/	/	-13%	/
COc1ccccc1-c1cccc([C@@H]2C[C@H]3[C@H](CON3C)CN2C)c1	/	-16%	19%	/	-19%	/
COc1ccc(NC(=S)NNc2ccc([N+](=O)[O-])cc2S(=O)(=O)Nc2ccc(C)cc2C)cc1	40µM*	27µM*	?	25µM*	32µM*	10µM*
CN(Cc1ccon1)C(=O)CC1C(=O)NCCN1Cc1ccc(F)c(F)c1 (centres undefined)	4%	-20%	17%	-1%	-6%	/
CCC(=O)N1N=C(c2ccc(NS(C)(=O)=O)cc2)CC1c1ccc(N(C)C)cc1 (centres undefined)	-2%	-8%	-15%	/	?	45µM*
Cc1ccccc1NC(=O)c1c(NC(=O)c2ccco2)sc2c1CCC(C(C)(C)C)C2 (centres undefined)	/	/	17%	4%	-4%	?
CN(C)CCCNC(=O)C[C@H]1C[C@H](C(=O)N2CCCCC2)[C@@]2(CCc3ccccc3)c3[nH]c4cc(-c5ccco5)ccc4c3CCN2C1=O	/	-10%	?	/	50µM*	/
O=C(Nc1nncs1)c1cc(-c2ccncc2)nc2ccc(Cl)cc12	2%	?	33%	-5%	-2%	50µM*
O=C(CN(C1CCCCC1)S(=O)(=O)c1ccccc1)NCC1CCCO1 (centres undefined)	16%	-1%	25%	4%	7%	-13%
COc1ccc(C2C(=O)N(C3CCCCC3)CC(=O)N2Cc2ccco2)cc1 (centres undefined)	22µM*	-10%	9%	-5%	-30%	25µM*
COCCN(C(=O)COC(=O)CCSc1ccc(F)cc1)c1c(N)n(Cc2ccccc2)c(=O)[nH]c1=O	/	?	22%	-3%	-12%	-10%
COc1cccc(C(=O)NC(=S)Nc2ccccc2N2CCCC2)c1	25µM*	?	22µM*	28µM*	?	3%[12.7 µM]
CC1=CC2=NC(=O)/C(=C/c3cccn3Cc3ccccc3)C(=N)N2O1	-8%	-13%	7%	-35%	?	-3%
O=C(N=Nc1c(O)[nH]c2ccc([N+](=O)[O-])cc12)c1ccccc1Cl	?	?	10%	56µM*	?	?
Cc1ccc(-n2c(Cc3cccn3C)nnc2SCC(=O)NC2CCCCC2)cc1	-4%	-5%	-9%	?	-32%	-4%[2.33 µM]
Cc1ccc(-n2c(-c3ccccc3)n[nH]c2=S)cc1	79µM*	?	-23%	?	2.2µM*	0.89µM*
CC[C@]1(O)C[C@@H]2CN(CCc3c([nH]c4ccccc34)[C@](C(=O)OC)(c3cc4c(cc3OC)N(C)[C@H]3[C@](O)(C(=O)OC)[C@@H](C(=O)OC)[C@@]5(CC)C=CCN6CC[C@@]43[C@@H]65)C2)C1	-24%	/	/	/	/	/
CC(C)(C)CN1CCNC(=O)C1CC(=O)N1CCC(C(=O)N2CCOCC2)CC1 (centres undefined)	23%	-12%	29%	-16%	-2%[11.4 µM]	-10%
C[C@H](NC(=O)[C@@H]1Cc2ccccc2CN1)C(=O)NCC1CCCO1 (some centres undefined)	14%	30µM*	19%	-4%	?	40µM*
SMILES	Sfp inh	PLK1 PBD inh	HP1b binding inh	BAZ2B inh	JMJD2A Tudor	G9a inh
C=CCn1c(-c2ccc(OC)cc2)csc1=Nc1c(C)n(C)n(-c2ccccc2)c1=O	-4%	-9%	-10%	?	?	?
CCCCCCC(=O)N(O)C1CC(=O)N(Cc2ccccc2)C1=O (centres undefined)	50µM*	-8%	16%	2%	?	2.5µM*
CN(CC(=O)Nc1cccc(F)c1)C(=O)CCc1nc2ccccc2c(=O)[nH]1	/	4%	11%	12%	-18%	45µM*
CC(/C=N/NC(=S)Nc1cccc(S(=O)(=O)N(C)C)c1)c1ccccc1 (centres undefined)	89µM*	?	13%	-6%	20µM*	8.9µM*
c1ccc(C2CNCCc3ccccc32)cc1 (centres undefined)	6%	-15%	22%	-10%	-7%	-2%
Cc1ccc(S(=O)(=O)N2[C@@H](c3ccc(C#N)cc3)C(C(=O)O)=C[C@H]2CC2CCCC2)cc1	/	30µM*	44%	/	-21%	/
COc1ccc(-n2c(=O)cnc3cnc(N4CCNCC4)nc32)cc1	19%	/	/	/	/	-8%[12.7 µM]
Cc1ccc(Cl)cc1NC(=O)C(=O)N/N=C/c1ccc2c(c1)OCO2	-5%	-10%	16%	-21%	-18%	19%
